According to PubChem BioAssay (NCATS):
Records with an inconclusive call do not appear. Active and inactive are the calls of the source. Calls come from the whole dose curve; as a rule, active = well fitted curve in the direction sought with a large enough effect; inconclusive = small, poorly fitted or top-dose-only effect, or another doubt; inactive = no such curve, though single readings can be large; an effect the other way counts as inactive or inconclusive.

Experiments:
[1] = biological target: Beta-2 adrenergic receptor (Homo sapiens) (UniProt P07550); experiment: qHTS validation assay of beta-arrestin-biased ligands of beta2-adrenergic receptor (AID 485366)
Summary of the method: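 Tango cells expressing recombinant beta2-AR and beta-arrestin with tTA-driven luciferase, in DMEM with 1% FBS. Compounds were titrated up to 46 microM for 18 hr at 37 degrees C. Luminescence was read 15 min after substrate; curves were fitted and class-assigned.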

[2] = biological target: ATP-dependent 6-phosphofructokinase (Trypanosoma brucei brucei) (UniProt O15648); experiment: qHTS Validation Assay to Find Inhibitors of T. brucei phosphofructokinase (AID 485368); note: potency is the fitted concentration of half-maximal effect
Summary of the method: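 Activity was read as ADP production by luminescence (ADP-Glo) after 45 min at room temperature. The enzyme was 1.25nM PFK in 0.1M TEA pH 8.0 with 0.5 mM F6P, 0.1mM ATP and 5 mM MgCl2. Compounds were titrated up to 57 uM and % activity normalized to no-enzyme and full-enzyme controls.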

[3] = Quantitative high throughput screen for delayed death inhibitors of the malarial parasite plastid, 96 hour incubation (AID 488745); note: nearly all actives have a fitted effect of over 70% in size; note: potency is the fitted concentration of half-maximal effect
Summary of the method: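 Growth of reporter-bearing P. falciparum in red cells is measured after 96 h with compound, covering two erythrocytic cycles. Luminescence from the integrated luciferase serves as the growth signal.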

[4] = biological target: Thioredoxin reductase 1, cytoplasmic (Rattus norvegicus) (UniProt O89049); experiment: qHTS Assay for Substrates of Mammalian Selenoprotein Thioredoxin Reductase 1 (TrxR1) (AID 488772);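 note: NADPH fluorescence in the first read after selenite addition and not the 8 min delta; series mostly up to about 57 µM; a drop in NADPH fluorescence below the no-compound background marks a TrxR1 substrate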
Summary of the method: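 Quantitative HTS in Tris-HCl buffer at pH 7.5 with EDTA and Tween-20, using rat TrxR1, 400 uM NADPH and 400 uM selenite (final). A fall in initial NADPH fluorescence relative to background marked substrate behaviour.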

[5] = biological target: Thioredoxin reductase 1, cytoplasmic (Rattus norvegicus) (UniProt O89049); experiment: qHTS Assay for Inhibitors of Mammalian Selenoprotein Thioredoxin Reductase 1 (TrxR1) (AID 488773); details: Potency: inhibition; note: nearly all actives have a fitted effect of over 40% in size; note: potency is the fitted concentration of half-maximal effect
Summary of the method: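 Steps: enzyme (90 nM) plus NADPH (400 uM final), 5 min at ~22 deg C; compound added, 15 min; selenite (400 uM final) added; fluorescence followed for 8 min. Concentration-response curves derived from the normalized delta values.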

[6] = biological target: Flap endonuclease 1 (Homo sapiens) (UniProt P39748); experiment: qHTS Validation Assay for the Inhibitors of Human Flap endonuclease 1 (FEN1) (AID 488816); note: potency is the fitted concentration of half-maximal effect
Summary of the method: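 Readings taken at 0 and 15 min after starting the reaction with 50 nM (final) substrate supplied the signal. Compounds had first sat with 10 nM FEN1 reagent for 15 min at room temperature. Values come from Hill-equation concentration-response fits.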

[7] = biological target: M-phase phosphoprotein 8 (Homo sapiens) (UniProt Q99549); experiment: qHTS Validation Assay for Inhibitors for MPP8 Chromodomain Interactions with Methylated Histone Tails (AID 488949); note: nearly all actives have a fitted effect of over 55% in size; note: potency is the fitted concentration of half-maximal effect
Summary of the method: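 MPP8 (50 nM) was pre-bound to 50 nM biotinylated H3(1-18)K9me3 peptide in PBS pH 7.4 with 0.01% Tween-20. Compounds were then added for 30 min at room temperature, and complex disruption was read by AlphaScreen with streptavidin donor and nickel-chelate acceptor beads.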

[8] = biological target: Methanococcus maripaludis chaperonin (MmCpn) (UniProt Q6LX38); experiment: High-Throughput Screening for Modulators of Cytosolic Chaperonin Activity: MmCpn Primary Screen (AID 488978);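 note: 50 nM MmCpn enzyme hydrolysing 30 µM ATP at 37 °C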
Summary of the method: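 MmCpn at 50 nM final was preincubated 5 min at RT with compound. ATP was then added at 30 uM final for 10 min at 37 C. ADP formed was detected by Transcreener HTRF (665/590 nm).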

[9] = Quantitative high throughput screen for delayed death inhibitors of the malarial parasite plastid, 48 hour incubation (AID 488752); note: nearly all actives have a fitted effect of over 65% in size; note: potency is the fitted concentration of half-maximal effect
Summary of the method: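 One parasite generation (48 h, 37 C, 5% CO2) of luciferase-reporter P. falciparum in erythrocytes is run with test compound; decreased luminescence indicates inhibited growth.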

[10] = biological target: Chromobox protein homolog 1 (Homo sapiens) (UniProt P83916); experiment: qHTS Validation Assay for Inhibitors of HP1-beta Chromodomain Interactions with Methylated Histone Tails (AID 488953); note: nearly all actives have a fitted effect of over 50% in size; note: potency is the fitted concentration of half-maximal effect
Summary of the method: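 Measured as loss of AlphaScreen luminescence from streptavidin donor and nickel acceptor beads (10 ug/mL final) bridging HP1-beta and biotin-H3(1-18)K9me3, each 50 nM. Compounds met the preassembled complex for 30 min at RT.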

Measured: Potency

Chain of M-phase phosphoprotein 8 (Homo sapiens) (Q99549 whole entry, looked up): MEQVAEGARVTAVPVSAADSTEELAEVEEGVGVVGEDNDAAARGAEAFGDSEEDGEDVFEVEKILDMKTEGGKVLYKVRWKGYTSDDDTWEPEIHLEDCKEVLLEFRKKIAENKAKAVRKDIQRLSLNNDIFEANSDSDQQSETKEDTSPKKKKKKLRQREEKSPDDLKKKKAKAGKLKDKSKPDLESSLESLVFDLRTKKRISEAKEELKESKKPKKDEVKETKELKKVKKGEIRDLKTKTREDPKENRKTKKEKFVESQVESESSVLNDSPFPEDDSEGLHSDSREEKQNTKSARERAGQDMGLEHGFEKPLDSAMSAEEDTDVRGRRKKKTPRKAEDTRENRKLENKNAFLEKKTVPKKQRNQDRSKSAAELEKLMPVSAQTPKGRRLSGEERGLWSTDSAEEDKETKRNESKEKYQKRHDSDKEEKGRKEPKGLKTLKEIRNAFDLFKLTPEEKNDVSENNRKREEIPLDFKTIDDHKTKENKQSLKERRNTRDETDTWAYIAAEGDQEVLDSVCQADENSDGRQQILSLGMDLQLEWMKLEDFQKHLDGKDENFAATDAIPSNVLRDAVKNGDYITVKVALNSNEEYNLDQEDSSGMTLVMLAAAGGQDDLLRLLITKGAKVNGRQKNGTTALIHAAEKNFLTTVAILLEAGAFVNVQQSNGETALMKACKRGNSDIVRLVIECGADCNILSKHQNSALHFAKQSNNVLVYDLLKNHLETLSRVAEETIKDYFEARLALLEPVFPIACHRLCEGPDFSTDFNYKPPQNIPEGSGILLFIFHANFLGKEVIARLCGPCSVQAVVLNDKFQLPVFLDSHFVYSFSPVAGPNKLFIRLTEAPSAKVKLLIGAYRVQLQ
Chain of Beta-2 adrenergic receptor (Homo sapiens) (P07550 whole entry, looked up): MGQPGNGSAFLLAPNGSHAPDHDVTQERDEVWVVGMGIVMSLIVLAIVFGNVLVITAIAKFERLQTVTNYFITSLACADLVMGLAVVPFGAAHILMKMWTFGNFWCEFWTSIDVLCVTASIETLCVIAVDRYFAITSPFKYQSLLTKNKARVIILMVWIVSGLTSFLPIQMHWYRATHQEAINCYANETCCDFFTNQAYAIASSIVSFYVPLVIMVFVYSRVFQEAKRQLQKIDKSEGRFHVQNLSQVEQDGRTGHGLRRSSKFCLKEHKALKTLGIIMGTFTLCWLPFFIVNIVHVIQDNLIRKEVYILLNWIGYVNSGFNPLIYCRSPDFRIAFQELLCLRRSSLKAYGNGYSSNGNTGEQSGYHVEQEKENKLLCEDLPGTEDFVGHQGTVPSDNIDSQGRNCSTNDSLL
Chain of Methanococcus maripaludis chaperonin (MmCpn) (Q6LX38 1-543): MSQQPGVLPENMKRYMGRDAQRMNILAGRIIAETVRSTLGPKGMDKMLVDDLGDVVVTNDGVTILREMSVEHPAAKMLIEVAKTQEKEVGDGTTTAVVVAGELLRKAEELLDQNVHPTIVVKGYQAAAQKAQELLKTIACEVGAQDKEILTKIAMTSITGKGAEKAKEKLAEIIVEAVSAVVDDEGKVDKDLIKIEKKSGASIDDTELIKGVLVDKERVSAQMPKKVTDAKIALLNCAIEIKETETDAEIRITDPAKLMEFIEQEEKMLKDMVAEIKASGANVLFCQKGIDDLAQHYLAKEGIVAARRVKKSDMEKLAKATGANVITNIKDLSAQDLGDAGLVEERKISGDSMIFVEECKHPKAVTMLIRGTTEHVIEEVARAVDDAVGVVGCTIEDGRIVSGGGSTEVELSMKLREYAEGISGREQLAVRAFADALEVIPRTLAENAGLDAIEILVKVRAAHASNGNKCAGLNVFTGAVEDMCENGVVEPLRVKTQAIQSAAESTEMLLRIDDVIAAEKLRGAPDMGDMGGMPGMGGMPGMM
Chain of ATP-dependent 6-phosphofructokinase (Trypanosoma brucei brucei) (O15648 whole entry, looked up): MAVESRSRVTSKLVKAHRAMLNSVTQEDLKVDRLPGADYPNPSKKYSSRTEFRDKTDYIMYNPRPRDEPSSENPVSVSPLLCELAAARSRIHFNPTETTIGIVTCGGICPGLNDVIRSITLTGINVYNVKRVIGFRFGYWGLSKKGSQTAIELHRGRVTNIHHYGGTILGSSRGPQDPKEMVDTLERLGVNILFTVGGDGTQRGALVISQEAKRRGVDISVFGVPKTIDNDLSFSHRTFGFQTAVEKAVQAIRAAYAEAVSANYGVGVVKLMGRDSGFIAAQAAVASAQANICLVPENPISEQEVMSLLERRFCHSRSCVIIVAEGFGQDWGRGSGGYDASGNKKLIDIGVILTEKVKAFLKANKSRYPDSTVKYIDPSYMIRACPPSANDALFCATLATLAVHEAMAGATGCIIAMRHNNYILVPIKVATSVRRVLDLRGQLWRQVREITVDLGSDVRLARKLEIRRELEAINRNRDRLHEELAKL
Chain of Chromobox protein homolog 1 (Homo sapiens) (P83916 whole entry, looked up): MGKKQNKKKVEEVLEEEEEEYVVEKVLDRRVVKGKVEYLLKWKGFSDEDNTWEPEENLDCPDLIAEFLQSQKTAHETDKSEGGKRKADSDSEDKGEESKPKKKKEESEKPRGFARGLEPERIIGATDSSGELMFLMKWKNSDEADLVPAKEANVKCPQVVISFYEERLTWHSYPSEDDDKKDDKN
Chain of Flap endonuclease 1 (Homo sapiens) (P39748 whole entry, looked up): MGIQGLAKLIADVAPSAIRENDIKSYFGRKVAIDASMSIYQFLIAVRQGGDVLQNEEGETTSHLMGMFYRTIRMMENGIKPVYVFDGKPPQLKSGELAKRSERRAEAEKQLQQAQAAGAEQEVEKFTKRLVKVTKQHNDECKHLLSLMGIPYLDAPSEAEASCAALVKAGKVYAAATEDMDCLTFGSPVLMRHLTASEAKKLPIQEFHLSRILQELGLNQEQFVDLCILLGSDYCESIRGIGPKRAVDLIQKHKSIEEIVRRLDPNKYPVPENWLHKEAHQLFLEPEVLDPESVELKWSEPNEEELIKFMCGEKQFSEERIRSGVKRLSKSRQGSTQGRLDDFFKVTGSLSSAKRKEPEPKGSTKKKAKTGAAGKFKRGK
Chain of Thioredoxin reductase 1, cytoplasmic (Rattus norvegicus) (O89049 whole entry, looked up): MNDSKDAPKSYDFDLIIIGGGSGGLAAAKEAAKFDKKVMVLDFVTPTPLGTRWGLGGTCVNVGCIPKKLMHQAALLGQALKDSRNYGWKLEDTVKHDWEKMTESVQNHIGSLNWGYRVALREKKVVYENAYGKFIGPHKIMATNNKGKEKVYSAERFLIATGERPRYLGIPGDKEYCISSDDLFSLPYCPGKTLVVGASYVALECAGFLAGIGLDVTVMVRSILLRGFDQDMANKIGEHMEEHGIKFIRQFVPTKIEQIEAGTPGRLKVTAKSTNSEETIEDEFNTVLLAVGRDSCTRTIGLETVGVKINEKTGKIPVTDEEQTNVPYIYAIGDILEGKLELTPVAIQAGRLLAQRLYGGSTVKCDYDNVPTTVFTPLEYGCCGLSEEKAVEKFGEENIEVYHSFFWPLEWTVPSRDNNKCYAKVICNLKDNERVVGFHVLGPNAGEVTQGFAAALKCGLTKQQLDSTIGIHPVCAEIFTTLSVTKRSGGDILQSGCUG

COc1ccccc1N1CCN(CCN(C(=O)c2ccc(F)cc2)c2ccccn2)CC1
not listed: [9] | [10]
inactive: all other assays above

CC(N)(Cc1ccc(O)cc1)C(=O)O (stereo unspecified)
not listed: [4] | [5]
inactive: all other assays above

CCCn1c(=O)c2[nH]c(C3CCCC3)nc2n(CCC)c1=O
not listed: [3] | [4] | [5]
inactive: all other assays above

OC[C@H]1NC[C@@H](O)[C@@H]1O
not listed: [3] | [5]
inactive: all other assays above

CC(C)Cn1c(=O)n(C)c(=O)c2[nH]cnc21
not listed: [5]
inactive: all other assays above

CCC1(O)CC2CN(CCc3c([nH]c4ccccc34)[C@@](C(=O)OC)(c3cc4c(cc3OC)N(C)C3[C@]45CCN4CC=C[C@@](CC)([C@@H](OC(C)=O)[C@]3(O)C(=O)OC)[C@H]45)C2)C1 (stereo partly specified)
inactive: [1] | [2] | [6] | [7] | [8]
active: [3] 0.522 µM | [9] 0.586 µM

Nc1ccc(CCNc2ncnc3c2ncn3C2OC(CO)C(O)C2O)cc1 (stereo unspecified)
not listed: [3]
inactive: all other assays above

Fc1ccc(CN(C2=NCCN2)c2c(Cl)cccc2Cl)cc1
not listed: [3] | [8] | [9]
inactive: all other assays above

C[C@@H](NCCc1ccc(O)cc1)[C@@H](O)c1ccc(O)cc1
not listed: [3]
inactive: all other assays above

CN1CCC2(CCN3CCc4c(oc5ccccc45)C3C2)N(C)C1=O (stereo unspecified)
not listed: [5] | [6] | [9]
inactive: all other assays above

COc1ccc2c(c1)c(CC(=O)O)c(C)n2Cc1ccc(Cl)cc1
inactive: [1] | [2] | [6] | [7] | [8]
active: [3] 10.4 µM | [10] 0.0067 µM

COc1ccccc1N1CCN(CCCCN2C(=O)c3ccccc3C2=O)CC1
not listed: [9]
inactive: all other assays above

Cn1c(=O)[nH]c2ncn(C)c2c1=O
not listed: [9]
inactive: all other assays above

Nc1nc2ccc(Cl)cc2c2nc(-c3ccco3)nn12
not listed: [5] | [6] | [7]
inactive: all other assays above

CN1C2CCC1CC(OC(c1ccccc1)c1ccccc1)C2 (stereo unspecified)
active: [3] 8.28 µM
not listed: [4] | [9]
inactive: all other assays above

CCCC[C@@]1(C2CCCC2)Cc2cc(OCC(=O)O)c(Cl)c(Cl)c2C1=O
not listed: [4] | [9]
inactive: all other assays above

NC1CONC1=O (stereo unspecified)
not listed: [3] | [5]
inactive: all other assays above

N=S(=O)(O)Cc1noc2ccccc12
not listed: [9]
inactive: all other assays above

Cc1nc(N=Nc2cc(S(=O)(=O)O)c3cc([N+](=O)[O-])cc(S(=O)(=O)O)c3c2)c(COP(=O)(O)O)c(C=O)c1O
inactive: [1] | [3] | [8]
active: [2] 7.57 µM | [6] 23.8 µM | [7] 10 µM | [10] 28.2 µM

CC(=O)NCCc1c[nH]c2ccc(O)cc12
not listed: [9]
inactive: all other assays above

O=c1oc(Cl)c(Cl)c2ccccc12
not listed: [5] | [7] | [10]
inactive: all other assays above

CSC(=N)N
not listed: [5]
inactive: all other assays above

COc1ccc(-c2ccc(N)[n+](CCCC(=O)O)n2)cc1
not listed: [3] | [5]
inactive: all other assays above

COc1cc(CNC(=O)CCCCCCC(C)C)ccc1O
not listed: [5]
inactive: all other assays above

N#CC(C#N)=C(N)/C(C#N)=C/c1ccc(O)cc1
not listed: [5] | [10]
inactive: all other assays above

N[C@H](C(=O)O)[C@H](O)C(=O)O
not listed: [4]
inactive: all other assays above

CCCc1c(OCCCOc2ccc(OCC(=O)O)cc2)ccc(C(C)=O)c1O
not listed: [4] | [6]
inactive: all other assays above

CN(C)CCCc1cc(C(=O)Nc2ccc(-c3ccncc3)cc2)ccc1O
inactive: [1] | [2] | [4] | [5] | [6] | [7]

COCc1nc2c([nH]1)c(=O)n(C)c(=O)n2CC(C)C
not listed: [9]
inactive: all other assays above

C=C1C(=O)O[C@@H]2[C@H]3O[C@]3(C)CCC=C(C)CC[C@@H]12
active: [5] 16.8 µM
not listed: [3]
inactive: all other assays above

C=CCN1CCc2cc(O)c(O)cc2C(c2ccccc2)C1 (stereo unspecified)
inactive: [1] | [2] | [4] | [5] | [6] | [7]

O=c1cc(-c2ccccc2F)[nH]c2cc3c(cc12)OCO3
not listed: [3] | [9] | [10]
inactive: all other assays above

NC1(C(=O)O)CCCCC1
not listed: [2] | [8] | [10]
inactive: all other assays above

c1ccc(C(NCc2cccnc2)(c2ccccc2)c2ccccc2)cc1
not listed: [3] | [9]
inactive: all other assays above

Nc1ncnc2c1nc(Sc1ccc(Cl)cc1)n2[C@H]1OC2COP(=O)(O)O[C@@H]2C1O (stereo partly specified)
not listed: [3] | [9]
inactive: all other assays above

CC(N)=NCCCC[C@@H](N)C(=O)O
not listed: [2] | [8]
inactive: all other assays above
